TRHR PAM: qHTS for Small Molecule Agonists and Allosteric Enhancers of Human TRH Receptor: Primary Screen for Enhancers. Thyrotropin-releasing hormone receptor (Homo sapiens), P34981. TRHR cells, fluo-8 calcium fluorescence, EC20 TRH enhancement. enhancement, % at 2 µM. 0.66% of 360,000 active. AID 493056, 2011; in the data active means enhancement above about 30%; further: 0% is about no effect
Target sequence (P34981 whole entry, looked up): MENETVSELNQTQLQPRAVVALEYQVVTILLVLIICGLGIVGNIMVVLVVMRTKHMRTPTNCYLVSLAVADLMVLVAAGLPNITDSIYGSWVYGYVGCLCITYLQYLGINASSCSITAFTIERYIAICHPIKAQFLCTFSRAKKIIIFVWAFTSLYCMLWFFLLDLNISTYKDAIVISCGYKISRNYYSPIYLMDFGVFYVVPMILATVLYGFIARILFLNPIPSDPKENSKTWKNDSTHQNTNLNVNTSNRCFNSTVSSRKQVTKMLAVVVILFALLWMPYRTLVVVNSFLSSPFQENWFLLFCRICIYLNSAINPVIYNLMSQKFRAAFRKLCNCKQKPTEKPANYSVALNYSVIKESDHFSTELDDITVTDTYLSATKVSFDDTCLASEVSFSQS
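Enhancer read-out: after compound pinning and an initial kinetic agonist-mode read, an EC20 of TRH (10 nM final) was injected and fluo-8 calcium signal (Ex 480/Em 530) followed at 1 s/cycle for 100 cycles in TRHR-expressing cells.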
D1 antag: Antagonist of Human D 1 Dopamine Receptor: qHTS; D(1A) dopamine receptor (Homo sapiens), P21728; activity change, negative = inhibition, % at 10 µM; HEK293 TREx D1 cells, calcium flux, dopamine EC80; hits give low values; 3.2% of 360,000 active; AID 504652, 2011; in the data active means activity change below about -30%; further: on the % scale 0 is the no-effect control and ±100 the full control effect
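Inducible Hek293 Trex D1 cells (tetracycline, overnight, 30 C). Calcium dye 30–90 min RT. Antagonist mode: EC80 dopamine added after 180 s compound read.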
D1 PAM: Potentiators of Human D1 Dopamine Receptor: qHTS | D(1A) dopamine receptor (Homo sapiens), P21728 | 0.036% of 360,000 active | potentiation, % at 10 µM | AID 504651, 2011 | HEK293 TREx D1 cells, calcium flux, dopamine EC20 potentiation; in the data active means potentiation above about 30%; further: 0% is about no effect
TRHR ag: qHTS for Small Molecule Agonists and Allosteric Enhancers of Human TRH Receptor: Primary Screen for Agonists; activation, % at 2 µM; 0.18% of 360,000 active; TRHR cells, calcium flux fluo-8, FDSS agonist mode; Thyrotropin-releasing hormone receptor (Homo sapiens), P34981; AID 493084, 2011; further: 0% is about no effect
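Agonist-mode FDSS calcium read (Ex 480/Em 530, 1 s cycles) in 1536-well TRHR cells with fluo-8 dye, after 10-cycle baseline and 23 nL compound addition; TRH at EC20 (10 nM final) added afterwards for the enhancer phase.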
D1 ag: Allosteric Agonists of the Human D1 Dopamine Receptor: qHTS; D(1A) dopamine receptor (Homo sapiens), P21728; HEK293 T-REx D1 cells, calcium flux, agonist mode; activation, % at 2 µM; 1% of 360,000 active; AID 504660, 2011; further: 0% is about no effect
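Agonism was scored from calcium flux recorded over 180 s (1 read/s) after pintool compound addition, following a 10-cycle baseline. Cells were inducible force-coupled HEK293 TREx D1, plated overnight at 30 C and loaded with no-wash calcium dye.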
* = called active by the depositor; . = no result shown; ! = not confirmed by another sample. Most compounds without a hit are left out; they make up all but 4.6% or so of the library. Unless noted, no stated cut-off is given here; in the data, active means activation above about 30%; inactive means the rest.

SMILES	TRHR PAM	D1 antag	D1 PAM	TRHR ag	D1 ag
C[C@@H](CSc1ccccc1)CN1CC[C@H](O)CCC1=O	-4.1	-31.0*	1.4	0.5	-0.6
COc1ccc(NC(=O)CC2C(=O)N(c3ccc(C)cc3)C(=O)N2Cc2ccc3c(c2)OCO3)cc1 (configuration not stated)	3.3	-7.7	-1.4	-1.5	8.1
CCOc1ccc(NC(=O)CSc2nnc(Cn3cnc([N+](=O)[O-])n3)n2CC)cc1	1.0	-37.5*	-14.4	-0.1	2.0
Cc1cccc(NC(=S)NCCc2ccc3c(c2)OCCO3)c1C	1.1	-45.9*	-6.4	-1.2	3.6
CC(C)CC1Nc2ncnc(N3CCN(c4ccccc4)CC3)c2N(Cc2ccc(Br)cc2)C1=O (configuration not stated)	2.9	-1.7	3.6	0.0	2.6
COc1ccc(CCNCC(O)COc2c(C)cccc2C)cc1OC (configuration not stated)	1.1	-38.1*	-11.0	0.8	6.8
COc1ccc(CCNC(=O)CN(c2cc([N+](=O)[O-])ccc2OC)S(C)(=O)=O)cc1OC	32.4*	4.4	-5.3	0.8	2.3
CCN(CC)c1ccc(C=C(c2nnnn2-c2ccc(C)cc2)c2nnnn2-c2ccc(C)cc2)cc1	2.7	5.3	1.7	5.2	32.2*
NNC(=O)CNC(c1ccccc1)c1cc(Br)ccc1NC(=O)CCN1CCOCC1 (configuration not stated)	35.9*	-0.5	3.8	-0.9	6.7
Cc1cccc(Cn2c(=O)n(Cc3ccco3)c(=O)c3ccccc32)c1	-5.9	-15.4	0.8	-0.1	1.8
CC(=O)Nc1ccccc1-c1nc2ccccc2n(CC(=O)Nc2cccc(C(F)(F)F)c2)c1=O	1.9	5.5	-0.4	1.3	3.6
Cc1ccc(C)c(Nc2nn3c(=O)c4ccc(C(=O)N(C)Cc5ccccc5)cc4nc3s2)c1	-2.1	-25.7	-3.1	-0.4	-0.8
CN(C)c1nc(Cl)nc(NCCOc2ccccc2)n1	-1.3	15.4	-8.0	-1.6	80.5*
CCc1cccc(NC(=O)C2CCN(S(=O)(=O)c3cccc(-c4noc(C)n4)c3)CC2)c1	-3.0	7.5	-1.6	0.1	6.6
CCN1CCN(c2ccc(NC(=O)c3ccc(F)cc3)cc2Cl)CC1	0.6	-39.8*	-16.6	0.7	13.2
O=C(Nc1ccc(Cl)cc1)Nc1ccccc1NS(=O)(=O)c1cccs1	-5.2	-33.0*	-13.3	0.5	20.7
CCN(CC(=O)NCc1ccc(F)cc1)C(=O)c1ccc(C)o1	32.3*	14.8	-1.9	0.7	4.4
O=C(O)c1ccccc1-c1ccc(/C=c2\sc3nc4cc(Br)cnc4n3c2=O)o1	0.6	14.4	-4.0	4.4	10.4
CCN(Cc1ccccc1)C(=O)c1cccc(S(=O)(=O)N2CCN(c3ccccc3)CC2)c1	-0.6	21.8	-1.1	-0.1	4.6
CCOC(=O)C(=O)Nc1nccs1	1.9	-33.7*	-3.2	0.4	0.3
Cn1cc(C=C2C(=O)OC3(CCCCC3)OC2=O)c2ccccc21	-11.1	-30.4*	-3.1	11.6	2.0
COc1ccc(-n2cc(C(=O)c3cc(Cl)ccc3O)cc(C#N)c2=O)cc1	-3.0	-34.6*	-10.2	4.3	19.7
Cc1ccccc1CNC(=O)C1CCCN(c2nnc(C)c3c(C)n(-c4ccccc4)nc23)C1 (configuration not stated)	-2.1	16.5	46.2*	0.5	10.9
Cc1cc2c(s1)c1cnn(Cc3c(F)cccc3F)c(=O)c1n2C	0.5	-10.2	7.2	-0.4	1.1
Cc1cc(C)cc(NC(=O)CN2CCN(c3ccccc3)CC2)c1	8.0	-31.7*	-3.7	-0.7	-0.4
SMILES	TRHR PAM	D1 antag	D1 PAM	TRHR ag	D1 ag
O=C(Cn1c(=O)n(Cc2ccccc2)c(=O)c2sc3ccccc3c21)Nc1ccc(F)cc1	12.5	-10.3	0.7	2.3	0.7
O=C(NCC1CCCO1)c1c(O)c2cccc3c2n(c1=O)CC3 (configuration not stated)	1.2	0.9	7.2	0.7	1.2
Cc1ccc(S(=O)(=O)N2CCC(C(=O)NCc3ccccc3CN3CCCC3)CC2)cc1C	0.9	-35.3*	-13.3	0.3	7.5
CC(=O)c1ccc(NC(=O)C[n+]2ccccc2)cc1	18.4	-30.5*	-1.9	0.0	1.2
C#CCNC(=O)C1=C[C@@H](C2CCCCC2)C[C@@H](OCc2ccc(CO)cc2)O1	4.4	-13.3	-5.2	0.1	0.0
O=C(NCc1cccc(Cl)c1)c1cc2c(s1)-c1ccccc1OC2	1.7	-50.2*	-7.8	0.7	4.5
CCCCNC(=O)C(CC)Sc1nnc(-c2cccc(F)c2)c(-c2cccc(F)c2)n1 (configuration not stated)	-4.5	6.6	-1.6	-0.6	5.1
O=C(COc1cccc(Cl)c1)NCC(c1cccs1)N1CCOCC1 (configuration not stated)	4.1	-34.7*	-5.5	-1.1	1.4
COc1ccc(N2CC(NC(=O)C(=O)c3c(C)[nH]c4ccccc34)CC2=O)cc1 (configuration not stated)	-6.7	.	-2.9	0.2	-0.8
COc1cccc(CNC(=O)c2ccc(Cl)c(S(=O)(=O)N3CCOCC3)c2)c1	-6.5	-34.1*	-10.6	-0.7	2.3
CCCCNC(=O)CCn1c(=O)c2cccn2c2cccnc21	-4.0	5.9	-3.0	-0.1	0.0
COC(=O)c1scc(-c2ccc(C)cc2)c1S(=O)(=O)Nc1ccc(OC(F)(F)F)cc1	-0.4	-31.5*	-8.1	0.7	1.9
CNC(=O)c1c(NC(=O)/C=C/c2ccccc2)sc2c1CCC2	-2.1	-6.3	-1.9	-0.5	-0.5
CCCOc1cccc(C(=O)Nc2cccc(-c3nc4ncccc4o3)c2C)c1	13.8	-9.7	-0.6	-0.9	0.1
Cc1ccnc(NC(=O)c2ccc(COc3c(F)c(F)cc(F)c3F)o2)c1	-4.2	-0.7	-10.7	-0.5	9.3
COc1ccccc1/C=C/C=C1\Oc2c(ccc(O)c2CN2CCN(CCO)CC2)C1=O	-4.2	-30.8*	0.5	25.0	114.3*
O=C(CSc1n[nH]c(=O)n1C1CC1)c1ccc2c(c1)OCCO2	-0.5	-1.0	-1.9	-1.1	12.6
